Data published in PubChem BioAssay (NCI).
About 83,000 compounds went through this panel and 20% of them were active in at least one assay; those are over-represented in the sample as a whole.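 Values shown are percent growth following 48 h exposure of cells in 96-well plates to a single concentration of compound; below 10 was considered active.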 Unmarked numbers belong to inactive results. Active and inactive are the calls of the source.

Key:
Test in all cases: NCI-60 one-dose screen, 48 h (100 = growth as untreated, 0 = no growth, -100 = all killed)
Conditions in all cases: 10 µM unless noted
T-47D breast = system: T-47D breast
BT-549 breast = system: BT-549 breast
MDA-MB-435 melanoma = system: MDA-MB-435 melanoma
SW-620 colon = system: SW-620 colon
MCF7 breast = system: MCF7 breast
HCT-116 colon = system: HCT-116 colon
HCC-2998 colon = system: HCC-2998 colon
KM12 colon = system: KM12 colon

| SMILES | growth (T-47D breast) | growth (BT-549 breast) | growth (MDA-MB-435 melanoma) | growth (SW-620 colon) | growth (MCF7 breast) | growth (HCT-116 colon) | growth (HCC-2998 colon) | growth (KM12 colon) |
| --- | --- | --- | --- | --- | --- | --- | --- | --- |
| COc1cc([N+](=O)[O-])c2ncccc2c1O | 94.8% | 86.9% | 51.8% | 58.6% | 49% | 76.7% | 26.2% | -2.23% (active) |
| COc1ccc(-n2c(-c3ccccc3)c(-c3ccccc3)c3c(SCC(=O)N/N=C/c4ccc(Cl)cc4)ncnc32)cc1 | 79.9% | 85.2% | 98.6% | 99% | 85% | 87.8% | 93.2% | 89.1% |
| OCCCCCCNc1ncnc2cc(Cl)ccc12 | 72% | 87.1% | 109% | 103% | 97.8% | 81.9% | 106% | 99.7% |
| COc1ccc(/C=C\c2cc(OC)c(OC)c(OC)c2)cc1OC(=O)c1cccc(Cn2cc(CCOC(=O)c3cccc(Cn4nnc5c4C(=O)c4ccccc4C5=O)c3)nn2)c1 | 67.6% | 27% | -36.3% (active) | 27.8% | 8.36% (active) | 6.52% (active) | 17.6% | 9.04% (active) |
| COc1ccc(Nc2ncccc2C(=O)NCc2cn(Cc3cccc(Oc4ccccc4)c3)nn2)cc1 | 50.5% | 53.1% | -16.3% (active) | 24.6% | 20% | 23.3% | 41.7% | 20.2% |
| Clc1cc(Cl)c2nc(-c3ccc(-c4ccc(/C=N/NC5=NCCN5)cc4)s3)cn2c1 | 79.6% | 90.9% | 99.3% | 79.2% | 57.8% | 86.3% | 105% | 93% |
| CC(C)NCCCNC1=C(Cl)C(=O)c2ccccc2C1=O | 101% | 99.8% | -66% (active) | -30.7% (active) | 63.4% | 70.7% | 59.7% | 87.2% |
| O=c1[nH]c(NCc2ccccc2)nc2nc(Nc3ccc(NC(=S)Nc4ccccc4)cc3)nc(-c3ccc(O)cc3O)c12 | 84% | 155% | 105% | 95.6% | 96.7% | 99.2% | 113% | 96.3% |
| COc1ccc(Nc2ncccc2C(=O)NCc2cn(Cc3cccc(Oc4ccccc4)c3)nn2)c(OC)c1 | 51.6% | 43% | -24.2% (active) | 26.4% | 25% | 15% | -14.4% (active) | 17.9% |
| Cc1nn(-c2ccc(Cl)cc2)c2ncnc(N/N=C/c3cccc([N+](=O)[O-])c3)c12 | 101% | 106% | 97.1% | 88.9% | 103% | 104% | 94.8% | 66.5% |
| Cc1ccc(C(=O)C2=Cc3cc4ccccc4n3Cc3cnnn32)cc1 | 77.8% | 89.4% | 71.7% | 105% | 90.9% | 94.1% | 98.7% | 83.4% |
| Nc1cc2c(cc1C(=O)c1cccc(F)c1)OCCO2 | 93.6% | 84.5% | 92.1% | 105% | 99.2% | 100% | 95.4% | 100% |
| C=C1C(=O)O[C@H]2[C@H]1CC/C(Cn1cc(CNC(=O)Cc3cn(C(=O)c4ccc(Cl)cc4)c4ccc(OC)cc34)nn1)=C\CC[C@@]1(C)O[C@@H]21 | -61.6% (active) | -3.93% (active) | -63.2% (active) | -67.4% (active) | -62.7% (active) | -95% (active) | 8.2% (active) | 41.9% |
| Cc1ccc(NS(=O)(=O)c2cc(C)ccc2C)cc1 | 47.9% | 39.1% | -24% (active) | 19.9% | 24.3% | 17.6% | 50.9% | 16.2% |
| COc1cc(C(=O)/C=C/c2c(C)n([O-])c3ccc(C(F)(F)F)cc3[n+]2=O)cc(OC)c1OC | 18.3% | 80.6% | 94.1% | 26% | 45.4% | 21.1% | 105% | 91.4% |
| Cc1ccc(-c2nc(C(Cl)Cl)n3nc(-c4ccccc4)cc3n2)cc1 | -6.55% (active) | 70.8% | 15.4% | -22.4% (active) | 18.9% | 9.65% (active) | 23.3% | 0.685% (active) |
| O=C(N/N=C/C=C\c1ccccc1)C(=O)N/N=C/C=C/c1ccccc1 | 100% | 102% | 121% | 106% | 100% | 104% | 109% | 109% |
| Cc1ccc(-c2cc3nc(C(Cl)Cl)nc(-c4ccccc4C)n3n2)cc1 | 49.7% | 88.7% | -2.12% (active) | 46.1% | 70.3% | 49.6% | 81.8% | 26.1% |
| c1ccc(Nc2nc(Nc3ccccc3)nc(Nc3ccccc3)n2)cc1 | 71.9% | 114% | 89.7% | 88.9% | 65% | 82% | 85.6% | 84.4% |
| COc1cccc(-c2nc3sccn3c2-c2ccnc(NCCCNS(=O)(=O)c3ccc(C(F)(F)F)cc3)c2)c1 | 23.7% | 54.6% | 36.8% | 68.5% | 31.1% | 41.9% | 72.2% | 57.2% |
| COc1cc(/C=C/C(=O)c2c(C)nc3ccccc3c2C)ccc1OCCCCOc1cc2c(cc1OC)C(=O)N1CCC[C@H]1C=N2 | -64.7% (active) | -64.8% (active) | -34.8% (active) | -62.2% (active) | -86% (active) | -65.9% (active) | -100% (active) | -69.7% (active) |
| CCC(=O)Oc1ccc(/C(=C(/C)Cc2cccc(OC)c2)c2ccc(OCCN(C)C)cc2)cc1 | 86.7% | 95.7% | 9.82% (active) | 74.2% | 45.1% | 71.8% | 95.1% | 86.3% |
| COc1ccc(-c2c(N)n[nH]c2-c2cc(OC)c(OC)c(OC)c2)cc1 | 75.1% | 50.9% | -40.7% (active) | 21% | 23% | 9.76% (active) | -2.65% (active) | 14% |
| CCOC(=O)c1ccc2c(c1)nc(-c1ccc(OCc3ccccc3)c(OC)c1)n2-c1cc(C(C)(C)C)[nH]n1 | 65.5% | 98.6% | 85% | 98% | 63.1% | 62.8% | 91% | 69.3% |
| C=C1C(=O)O[C@@H]2[C@@H]3O[C@@](C)(CC/C=C(\C)CCC[C@@H]2C)[C@H](O)C[C@@H]13 | 50.9% | 19.1% | 19.2% | 33.5% | 36.3% | -4.01% (active) | 97.5% | 75.8% |
| NC1=C(/C(N)=N/O)C(c2ccccc2)c2ccc3ccccc3c2O1 (centres undefined) | 54.5% | 28% | -56.2% (active) | 23% | 9.02% (active) | 6.57% (active) | 11.8% | 11.1% |
| COc1ccc(C(=O)NC(=O)Nc2cc3c(cc2F)/C(=C/c2[nH]c(C)c(CCC(=O)O)c2C)C(=O)N3)c(F)c1 | 47.8% | 25.2% | 36.8% | 26.6% | 41.7% | 37% | 50.3% | 11.7% |
| COc1cccc(-c2cc3c(O)cc(C#N)cc3[nH]2)c1 | 101% | 81.7% | 70.6% | 88% | 88.3% | 89.9% | 93.8% | 78.1% |
